MITF primary = inhibitors of human MITF | AlphaScreen MITF homodimerization, bead proximity signal | inhibition, % at 2.6 µM | 650,000 compounds, 0.91% hits | AID 1259374; in the data active = inhibition above about 50%;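 note: 0% = vehicle wells with protein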
Target sequence (O75030 whole entry, looked up): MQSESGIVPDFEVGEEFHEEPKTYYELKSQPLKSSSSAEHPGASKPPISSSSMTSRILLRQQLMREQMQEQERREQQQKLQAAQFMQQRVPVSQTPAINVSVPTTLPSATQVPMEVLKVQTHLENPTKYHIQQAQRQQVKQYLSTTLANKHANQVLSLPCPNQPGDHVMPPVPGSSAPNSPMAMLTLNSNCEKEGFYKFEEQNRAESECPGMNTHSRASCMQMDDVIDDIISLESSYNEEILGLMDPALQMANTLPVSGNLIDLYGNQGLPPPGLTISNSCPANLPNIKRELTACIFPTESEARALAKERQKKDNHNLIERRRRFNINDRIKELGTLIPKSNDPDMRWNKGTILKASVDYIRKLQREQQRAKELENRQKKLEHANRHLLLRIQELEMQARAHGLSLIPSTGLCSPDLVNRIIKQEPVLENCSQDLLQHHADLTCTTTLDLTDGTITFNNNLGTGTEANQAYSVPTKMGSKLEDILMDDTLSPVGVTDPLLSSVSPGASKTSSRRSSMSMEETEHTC
GPR151 activ = human GPR151 activation; AID 1508602; activation, % at 11.2 µM; 650,000 compounds, 1% hits; PathHunter beta-arrestin GPR151 cells, luminescence; in the data active = activation above about 4.9%;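 note: 0% = median of compound wells and 100% = cells with positive control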
FBW7 act = activators of human E3 ligase FBW7; 650,000 compounds, 0.13% hits; AID 1259310; AlphaScreen FBW7–phospho-cyclin E peptide binding, activator screen; Q969H0; normalized activity (activation), % at 26.1 µM; in the data active = normalized activity above about 1.9%;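 note: purified mutant Fbw7 with reduced substrate affinity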
TEAD-YAP inh = TEAD-YAP interaction inhibition; inhibition, % at 9.12 µM; 640,000 compounds, 1.4% hits; HEK-TIYL cells, TEAD-Gal4/YAP UAS-luciferase luminescence; in the data active = inhibition above about 32%;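 note: 0% = median of test compound wells and 100% = reference inhibitor wells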
GPR151 conf act = confirmation of human GPR151 activators; shares compounds with GPR151 activ; GPR151 PathHunter beta-arrestin cells, luminescence, 90 min; % of EA-reagent control over plate median; activation, % at 11.2 µM; 6,700 tested, under 10 active;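 active = mean percent activation across replicates above the confirmation screen cutoff of 4.91%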
GPR119 counter = activates human GPR119 in a GPR151 counter-screen | shares compounds with GPR151 activ | GPR119 PathHunter beta-arrestin cells, luminescence, 90 min; 0 = compound-well median, 100 = enzyme-acceptor control | activation, % at 11.2 µM | 6,700 compounds, 0.3% hits | AID 1508611;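 active = mean percent activation in the counterscreen above 29.09%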;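 note: counterscreen on off-target GPR119 to flag nonselective hits from the GPR151 activator screen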
* = called active by the depositor; · = no result given. Most compounds without a hit are left out; they make up all but 3.5% or so of the library.

SMILES	MITF primary	GPR151 activ	FBW7 act	TEAD-YAP inh	GPR151 conf act	GPR119 counter
O=C(c1cccs1)N1CCC(O)(c2ccccn2)CC1	1.4	-0.2	-0.1	-10.8	·	·
O=C(Nc1ccc(O)c(-c2nc3ccccc3s2)c1)C1CC1	13.7	3.0	0.1	3.6	·	·
CCCNc1nc(Nc2ccc(C)cc2)nc(N2CCCC2)n1	-0.6	4.9*	0.1	5.3	0.2	-5.0
CCc1cccc(C)c1NC(=O)Cn1cnc2c(cnn2-c2ccc(OC)cc2)c1=O	14.2	6.9*	0.0	4.0	0.3	7.1
CCOC(=O)C1=C(C)NC(SCC(=O)Nc2cc(C)on2)=C(C#N)C1c1cccs1 (configuration not stated)	9.2	5.8*	0.1	15.9	-0.8	-8.4
CC1=NC2(CCN(C(=O)NC(C)C)CC2)N=C1c1ccccc1	10.9	9.1*	0.4	-4.7	-0.2	-5.8
COc1ccccc1N1CCN(C2CCCN(C(=O)C3(C(N)=O)CC3)C2)CC1 (configuration not stated)	2.8	5.6*	-0.1	-6.5	0.0	3.8
O=C(CNS(=O)(=O)c1ccccc1)Nc1cccc(F)c1	0.9	6.0*	0.2	1.9	-0.3	-2.7
Cn1cccc1CN1CCN(C(=O)c2cccc(F)c2)CC1	27.4	2.6	-0.1	9.8	·	·
COc1cccc(/C=N\NC(=O)Cn2c(-c3nonc3N)nc3ccccc32)c1O	12.1	-0.9	0.4	28.5	·	·
CC(=O)Nc1ccc(NC(=S)NC(NC(=O)c2ccco2)C(Cl)(Cl)Cl)cc1 (configuration not stated)	-17.5	-0.8	-0.2	7.6	·	·
CCN(CC)c1nc(C)nc2sc(C(=O)Nc3ccc(F)cc3)c(C)c12	23.9	2.1	0.1	5.8	·	·
OC(COc1cccc2ccccc12)CN1CCNCC1 (configuration not stated)	4.4	11.9*	0.5	14.5	0.8	7.6
CCOC(=O)C1CCN(C(=O)c2ccc(N3CC4CC(C3)c3cccc(=O)n3C4)c(NC(=O)c3ccc(F)cc3)c2)CC1 (configuration not stated)	-1.2	-0.4	-0.1	6.1	·	·
O=C(NCc1cccs1)c1ccc(CNS(=O)(=O)c2ccc(F)cc2)cc1	0.0	-0.3	0.1	-2.5	·	·
COc1ccc(C(=O)NCCC(c2ccccc2)c2ccccc2)cc1OC	5.7	19.1*	-0.1	1.8	0.2	-5.0
Cc1ccc(NC(=O)c2cc3c(=O)n4ccccc4nc3n2C)cc1F	13.8	5.6*	0.8	0.9	0.3	-1.9
O=C1N(C2Cc3ccccc3C2)C[C@@H]2C[C@@H](c3ccccc3F)N3CCC[C@@]123	-0.8	15.2*	0.0	3.1	-0.2	-5.2
CC(C)N(CCNc1nc(N2CCC(N3CCOCC3)CC2)nc2c1ncn2C1CCCCC1)C(C)C	9.7	14.3*	-0.1	2.9	1.0	5.9
O=C(CCc1ccccc1)c1ccc2c(c1)OCCCO2	0.2	0.7	0.1	-61.8	·	·
COC(=O)Cn1c2cc(OC)c(OC)cc2c2nc(=O)cc(C)n21	8.6	8.8*	-0.1	7.2	0.3	3.2
CC(=O)/C(N=Nc1ccc2c(c1)OCCO2)=C(/C)O	-0.9	-3.0	-0.2	4.7	·	·
Cc1nnc(SCC(=O)N2CCCC2)n(N)c1=O	12.9	5.5*	0.7	4.7	0.2	11.6
CCN(c1ccccc1)S(=O)(=O)c1ccc2[nH]c(=O)ccc2c1	13.1	-0.5	0.3	-5.1	·	·
CCN1CC=C2C(C#N)=C(N)C(C#N)(C#N)C(c3c(OC)ccc4ccccc34)C2C1 (configuration not stated)	8.6	5.6*	-0.2	-7.9	-1.1	-12.2
SMILES	MITF primary	GPR151 activ	FBW7 act	TEAD-YAP inh	GPR151 conf act	GPR119 counter
COC(=O)c1ccc(NC(=O)CCS(=O)(=O)c2ccc(OC)cc2)cc1	-2.6	5.0*	0.1	-5.4	-0.2	-1.2
O=C(NCc1ccccc1)c1nn(C23CC4CC(CC(C4)C2)C3)cc1[N+](=O)[O-]	5.6	5.6*	-0.1	7.1	-0.6	0.9
O=C(CCc1ccccc1)Nc1ccccc1C(=O)NCc1ccccc1	-4.9	8.0*	0.1	-3.4	-0.2	12.8
O=C(CN1C(=O)/C(=c2/sc3nc4ccccc4n3c2=O)c2ccccc21)Nc1ccc(F)cc1	4.0	1.8	-0.1	4.9	·	·
CCN=c1scc(C)n1/N=C/c1ccc2c(c1)OCO2	4.1	-1.9	-0.1	-14.4	·	·
CCOC(=O)N1CCc2c(sc(NCc3cc(OC)c(OC)cc3OC)c2C(=O)Nc2ccc(OC)cc2OC)C1	-1.7	-0.1	-0.5	0.7	·	·
Cc1cc(OCCN(C)C)ccc1[N+](=O)[O-]	39.8	-1.3	-0.1	-3.6	·	·
CC(=O)N1CCN(C2=NC(=O)/C(=C\c3ccccc3OC(C)C)S2)CC1	1.6	1.0	0.0	-3.0	·	·
Cn1c(CNc2nc3ccccc3n2CCN2CCOCC2)nc2ccccc21	11.7	-1.0	0.0	-13.5	·	·
O=c1[nH]nc(SCc2c(F)cccc2[N+](=O)[O-])c(=O)[nH]1	7.1	0.5	0.0	0.6	·	·
CCOC(=O)C1=C(C)OC(N)=C(C#N)C1c1ccc(OC)c(OCC)c1 (configuration not stated)	-21.8	5.2*	0.0	0.6	0.1	9.8
Cc1csc(N)[n+]1CC(=O)c1ccccc1	6.3	-0.5	0.0	-45.7	·	·
Oc1cccc(/C=N/NC(=S)N/N=C/c2cccc(O)c2O)c1O	36.9	0.0	-0.3	-1.4	·	·
CCC(C)N1C(=O)/C(=C\c2ccco2)SC1=S (configuration not stated)	-2.2	8.1*	-0.1	1.9	0.4	1.5
N/C(=N\c1nc2ccccc2s1)NC(=O)c1ccc([N+](=O)[O-])cc1	10.5	-1.6	0.8	-8.4	·	·
COc1ccc(N2CCn3c(SCc4cccc(Cl)c4)nnc32)cc1	5.0	0.9	0.0	7.3	·	·
COc1ccc(CC(=O)Nc2cc(Nc3ccccc3C(=O)NC[C@H](O)C(=O)N(C)C)ccn2)cc1	27.4	0.1	-0.1	-3.0	·	·
C=C(C)C(=O)Nc1sc(C)c(-c2ccccc2)c1C(N)=O	12.2	0.9	0.1	-14.9	·	·
CCCCSc1nnc2c(n1)OC(c1cc(Br)c(OC)c(OC)c1)Nc1ccccc1-2 (configuration not stated)	12.6	2.1	0.2	-10.4	·	·
COc1ccc(CCn2c(=S)[nH]c3ccsc3c2=O)cc1OC	6.4	5.4*	0.8	-2.4	1.5	12.1
Cn1nccc1Nc1nccc(Nc2ccccc2)n1	-4.6	7.5*	0.0	-4.8	0.8	5.2
